Reference: PubChem BioAssay (NCI)
Compounds without any hit were thinned out: in the full panel of roughly 83,000, 20% have a hit.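 Each cell line was grown in a 96-well plate and treated with one concentration of compound for 48 hours. Values below 10 were considered active.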 Activity calls are given as the source filed them.

What was measured:
Experiment in all cases: NCI-60 one-dose screen, 48 h (100 = growth as untreated, 0 = no growth, -100 = all killed)
NCI-H23 lung = conditions: 10 µM unless noted
NCI-H322M lung = conditions: 10 µM unless noted
HOP-62 NSCLC = conditions: 10 µM unless noted
NCI-H460 lung = conditions: 10 µM unless noted
HOP-92 NSCLC = conditions: 10 µM unless noted
NCI-H522 lung = conditions: 10 µM
A549/ATCC NSCLC = conditions: 10 µM unless noted
786-0 renal = conditions: 10 µM unless noted
DU-145 prostate = conditions: 10 µM unless noted
K-562 leukemia = conditions: 10 µM unless noted
MALME-3M melanoma = conditions: 10 µM unless noted
MDA-MB-231 breast = conditions: 10 µM unless noted
RXF 393 renal = conditions: 10 µM unless noted
SF-268 CNS = conditions: 10 µM unless noted
SF-295 CNS = conditions: 10 µM unless noted
SF-539 CNS = conditions: 10 µM unless noted
UACC-257 melanoma = conditions: 10 µM unless noted
M14 melanoma = conditions: 10 µM unless noted

Measured: growth

O=C(N/N=C/c1ccc(OC(F)F)c(OC2CCCC2)c1)c1cnn2c1NC(c1ccccc1)C2 (stereo not given)
inactive: NCI-H23 lung 97.5% | NCI-H322M lung 92.6% | HOP-62 NSCLC 84.9% | NCI-H460 lung 82.4% | HOP-92 NSCLC 80.6% | NCI-H522 lung 78.8% | A549/ATCC NSCLC 73.8% | 786-0 renal 89.2% | DU-145 prostate 85.7% | K-562 leukemia 38.6% | MALME-3M melanoma 108% | MDA-MB-231 breast 81.9% | RXF 393 renal 76.9% | SF-268 CNS 64.2% | SF-295 CNS 80.3% | SF-539 CNS 81% | UACC-257 melanoma 88.2% | M14 melanoma 82.9%

Cl.Fc1c[c-]c(-c2ccccn2)c(F)c1.[Pt].c1ccc([PH+](CC[PH+](c2ccccc2)c2ccccc2)c2ccccc2)cc1
active: NCI-H23 lung -77.2% | NCI-H322M lung -98.8% | HOP-62 NSCLC -65.8% | NCI-H460 lung -75.3% | HOP-92 NSCLC -77.4% | NCI-H522 lung -58.4% | A549/ATCC NSCLC -52.9% | 786-0 renal -79.4% | DU-145 prostate -99.6% | K-562 leukemia -11.4% | MALME-3M melanoma -87.2% | MDA-MB-231 breast -74.2% | RXF 393 renal -84.4% | SF-268 CNS -57.7% | SF-295 CNS -88% | SF-539 CNS -94.6% | UACC-257 melanoma -59.1% | M14 melanoma -84.7%

O=C1/C(=C/c2ccc([N+](=O)[O-])cc2)Oc2ccc(O)cc21
inactive: NCI-H23 lung 75.8% | NCI-H322M lung 106% | HOP-62 NSCLC 50.6% | NCI-H460 lung 40.9% | HOP-92 NSCLC 93.7% | NCI-H522 lung 75.4% | A549/ATCC NSCLC 70.8% | 786-0 renal 96% | DU-145 prostate 103% | K-562 leukemia 41.7% | MALME-3M melanoma 91.8% | MDA-MB-231 breast 89% | RXF 393 renal 92.6% | SF-268 CNS 89.9% | SF-295 CNS 68.2% | SF-539 CNS 86.4% | UACC-257 melanoma 67.3% | M14 melanoma 97.8%

NC(=O)c1cccc(-n2ccc3cc(NC(=O)Nc4ccc(Cl)c(Cl)c4)ccc32)n1
active: RXF 393 renal 6.33%
inactive: NCI-H23 lung 92.9% | NCI-H322M lung 96.7% | HOP-62 NSCLC 81.1% | NCI-H460 lung 75.4% | HOP-92 NSCLC 78% | NCI-H522 lung 68.2% | A549/ATCC NSCLC 74.4% | 786-0 renal 66.4% | DU-145 prostate 83.7% | K-562 leukemia 63.4% | MALME-3M melanoma 85% | MDA-MB-231 breast 79.1% | SF-268 CNS 83% | SF-295 CNS 68.8% | SF-539 CNS 64.1% | UACC-257 melanoma 89.9% | M14 melanoma 78%

N#Cc1c(-c2cccc(F)c2)cc(-c2ccc(Br)s2)[nH]c1=O
inactive: NCI-H23 lung 84.9% | NCI-H322M lung 87.9% | HOP-62 NSCLC 72.2% | NCI-H460 lung 38.6% | HOP-92 NSCLC 42.6% | NCI-H522 lung 35.7% | A549/ATCC NSCLC 59.4% | 786-0 renal 96.3% | DU-145 prostate 90.1% | K-562 leukemia 24.5% | MALME-3M melanoma 67.2% | MDA-MB-231 breast 79.7% | RXF 393 renal 87.3% | SF-268 CNS 83.1% | SF-295 CNS 73.4% | SF-539 CNS 83.6% | UACC-257 melanoma 87.4% | M14 melanoma 39.8%

CCCCCCCC/C=C\CCCCCCCCOc1cccc(CC(=O)NCC[N+]2(C)CCCC2)c1
inactive: NCI-H23 lung 75.9% | NCI-H322M lung 99.5% | HOP-62 NSCLC 69.5% | NCI-H460 lung 54.3% | HOP-92 NSCLC 92.7% | NCI-H522 lung 68.6% | A549/ATCC NSCLC 95% | 786-0 renal 93.9% | DU-145 prostate 92.7% | K-562 leukemia 60.2% | MALME-3M melanoma 88.9% | MDA-MB-231 breast 81.6% | RXF 393 renal 13% | SF-268 CNS 65.5% | SF-295 CNS 96.4% | SF-539 CNS 98.8% | UACC-257 melanoma 98.9% | M14 melanoma 89.2%

COc1ccc(/C=C2\SC(=O)N(CN3CCN(c4cc5c(cc4F)c(=O)c(C(=O)O)cn5C4CC4)CC3)C2=O)cc1
inactive: NCI-H23 lung 96.9% | NCI-H322M lung 112% | HOP-62 NSCLC 109% | NCI-H460 lung 104% | HOP-92 NSCLC 101% | NCI-H522 lung 94.2% | A549/ATCC NSCLC 99.4% | 786-0 renal 93.1% | DU-145 prostate 109% | K-562 leukemia 114% | MALME-3M melanoma 97.6% | MDA-MB-231 breast 106% | RXF 393 renal 108% | SF-268 CNS 99% | SF-295 CNS 99.6% | SF-539 CNS 107% | UACC-257 melanoma 96.7% | M14 melanoma 88.6%

COc1ccc(OC2=CC(=O)c3ccc(C)nc3C2=O)cc1
inactive: NCI-H23 lung 65.7% | NCI-H322M lung 102% | HOP-62 NSCLC 89.1% | NCI-H460 lung 86.1% | HOP-92 NSCLC 122% | NCI-H522 lung 55.2% | A549/ATCC NSCLC 96.4% | 786-0 renal 109% | DU-145 prostate 102% | K-562 leukemia 43.5% | MALME-3M melanoma 128% | MDA-MB-231 breast 90.1% | RXF 393 renal 88.9% | SF-268 CNS 79.2% | SF-295 CNS 96.8% | SF-539 CNS 89.6% | UACC-257 melanoma 93.8% | M14 melanoma 87.3%

COc1ccc(/C=N/NC(=O)c2cnn3c2NC(c2ccccc2)C3)cc1OC1CCCC1 (stereo not given)
inactive: NCI-H23 lung 98.8% | NCI-H322M lung 101% | HOP-62 NSCLC 87.9% | NCI-H460 lung 100% | HOP-92 NSCLC 94% | NCI-H522 lung 79.5% | A549/ATCC NSCLC 84.1% | 786-0 renal 98.4% | DU-145 prostate 98.3% | K-562 leukemia 70.4% | MALME-3M melanoma 123% | MDA-MB-231 breast 66.6% | RXF 393 renal 104% | SF-268 CNS 93.4% | SF-295 CNS 90.7% | SF-539 CNS 87.2% | UACC-257 melanoma 98.7% | M14 melanoma 93.5%

COC(=O)c1c2c(c(C)[n+]([O-])c1C)C(=O)C(NCc1ccc(O)cc1)=CC2=O
inactive: HOP-92 NSCLC 34%
active: NCI-H23 lung -57.4% | NCI-H322M lung 0.623% | HOP-62 NSCLC -7.28% | NCI-H460 lung -3.38% | NCI-H522 lung -33.2% | A549/ATCC NSCLC 4.46% | 786-0 renal 7.96% | DU-145 prostate -69.2% | K-562 leukemia 6.74% | MALME-3M melanoma -98.5% | MDA-MB-231 breast -10.3% | RXF 393 renal -4.53% | SF-268 CNS -9.31% | SF-295 CNS -9.04% | SF-539 CNS -59.7% | UACC-257 melanoma -62.4% | M14 melanoma -76.5%

COc1ccc(/C=C2\Oc3cc(C)c(Cl)cc3C2=O)cc1OC
inactive: NCI-H23 lung 103% | NCI-H322M lung 107% | HOP-62 NSCLC 111% | NCI-H460 lung 103% | HOP-92 NSCLC 101% | NCI-H522 lung 82.7% | A549/ATCC NSCLC 98.3% | 786-0 renal 95.7% | DU-145 prostate 104% | K-562 leukemia 86.6% | MALME-3M melanoma 99.7% | MDA-MB-231 breast 102% | RXF 393 renal 111% | SF-268 CNS 102% | SF-295 CNS 95.7% | SF-539 CNS 92.7% | UACC-257 melanoma 101% | M14 melanoma 96.3%

CCN(CC)c1ccc2c(c1)OS(=O)(=O)N=C2
inactive: NCI-H23 lung 95.6% | NCI-H322M lung 107% | HOP-62 NSCLC 99.9% | NCI-H460 lung 109% | HOP-92 NSCLC 85.4% | NCI-H522 lung 97.6% | A549/ATCC NSCLC 106% | 786-0 renal 93% | DU-145 prostate 108% | K-562 leukemia 101% | MALME-3M melanoma 98.1% | MDA-MB-231 breast 134% | RXF 393 renal 119% | SF-268 CNS 97.7% | SF-295 CNS 99.4% | SF-539 CNS 99.9% | UACC-257 melanoma 103% | M14 melanoma 98.6%

CCOC(=O)c1[nH]c2cc(Cl)ccc2c1[C@@H](C(=O)NC(C)(C)C)N(CC)C(=O)CCCCC#Cc1cccc2c1CN(C1CCC(=O)NC1=O)C2=O (stereo not given in full)
inactive: NCI-H23 lung 59.4% | NCI-H322M lung 13.5% | HOP-62 NSCLC 20.7% | NCI-H460 lung 13.9% | NCI-H522 lung 44.2% | A549/ATCC NSCLC 20.7% | 786-0 renal 13.5% | DU-145 prostate 32.8% | K-562 leukemia 17.5% | SF-268 CNS 25% | SF-539 CNS 29.6% | UACC-257 melanoma 28.4% | M14 melanoma 16.9%
active: HOP-92 NSCLC 6.15% | MALME-3M melanoma -12.6% | MDA-MB-231 breast -50.1% | RXF 393 renal -1.34% | SF-295 CNS -5.32%

O=C(N/N=C(\CS(=O)(=O)c1ccccc1)c1cc2ccccc2oc1=O)c1ccccc1
inactive: NCI-H23 lung 97.9% | NCI-H322M lung 107% | HOP-62 NSCLC 117% | NCI-H460 lung 101% | HOP-92 NSCLC 117% | NCI-H522 lung 100% | A549/ATCC NSCLC 93.1% | 786-0 renal 106% | DU-145 prostate 111% | K-562 leukemia 109% | MALME-3M melanoma 110% | MDA-MB-231 breast 99.4% | RXF 393 renal 132% | SF-268 CNS 99.2% | SF-295 CNS 101% | SF-539 CNS 103% | UACC-257 melanoma 94.6% | M14 melanoma 110%

O=c1oc2ccccc2cc1-c1csc(N/N=C/c2cc3ccccc3nc2Cl)n1
inactive: NCI-H23 lung 99.8% | NCI-H322M lung 103% | HOP-62 NSCLC 109% | NCI-H460 lung 99.7% | HOP-92 NSCLC 97.5% | NCI-H522 lung 93.3% | A549/ATCC NSCLC 92.8% | 786-0 renal 107% | DU-145 prostate 87.6% | K-562 leukemia 108% | MALME-3M melanoma 103% | MDA-MB-231 breast 79.1% | RXF 393 renal 111% | SF-268 CNS 106% | SF-295 CNS 97.8% | SF-539 CNS 96.1% | UACC-257 melanoma 115% | M14 melanoma 115%
